ChEMBL document CHEMBL1201862, “PubChem BioAssay data set” (2004)
Screen size: about 310,000 compounds; about 17,000 (5.5%) were called active. Inconclusive results (about 11%) are left out. No cut-off for these calls is given here. The sample as a whole holds a higher share of actives than the screen did.

The compounds below were run against T1, Nuclear receptor ROR-gamma (Mus musculus) (UniProt P51450) (assay: qHTS for inhibitors of ROR gamma transcriptional activity.).
T1 sequence (whole entry): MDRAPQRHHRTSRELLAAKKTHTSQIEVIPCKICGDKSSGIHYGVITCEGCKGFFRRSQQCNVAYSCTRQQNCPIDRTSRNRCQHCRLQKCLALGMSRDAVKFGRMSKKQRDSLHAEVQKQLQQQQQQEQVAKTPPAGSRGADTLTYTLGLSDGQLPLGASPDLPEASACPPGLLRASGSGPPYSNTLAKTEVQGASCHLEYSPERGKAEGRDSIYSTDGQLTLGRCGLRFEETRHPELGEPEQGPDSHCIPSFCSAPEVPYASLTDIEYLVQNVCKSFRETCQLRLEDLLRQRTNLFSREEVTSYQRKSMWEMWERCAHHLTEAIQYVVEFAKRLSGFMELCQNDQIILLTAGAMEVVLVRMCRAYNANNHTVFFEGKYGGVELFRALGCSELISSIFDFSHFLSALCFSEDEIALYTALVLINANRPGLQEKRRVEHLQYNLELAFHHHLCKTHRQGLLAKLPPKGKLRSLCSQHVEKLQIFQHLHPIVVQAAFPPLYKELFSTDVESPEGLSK
Type: functional

Row | SMILES | Potency
1 | COC[C@@H]([C@H](O)[C@H](O)C(=O)NCC[C@H](C)c1nc(/C=C/C[C@@H]2O[C@]3(C[C@@H](O)[C@@H]2C)O[C@H]([C@H](C[C@H](O)[C@H](C)[C@H](O)[C@H](C)/C=C(C)/C(C)=C/C=C/C(C)=C\C#N)OC)[C@H](OP(=O)(O)O)C3(C)C)co1)N(C)C | 0.0014 µM (active)
2 | Cl[Te]1(Cl)OCCO1 | 15.8 µM (active)
